# Laboratory results: PubChem BioAssay (NCATS)
# Records with an inconclusive call do not appear. A call without a number means that no potency is given here. Calls of active or inactive are those of the source. Unless noted, the call rests on the fitted dose curve; in most records, active means well fitted curve in the direction sought with a large enough effect; inconclusive means small, poorly fitted or top-dose-only effect, or another doubt; inactive means no such curve, though single readings can be large; an effect the other way counts as inactive or inconclusive.
# Legend:
# [1] = qHTS to identify inhibitors of the type 1 interferon - major histocompatibility complex class I in skeletal muscle: primary screen against the NCATS Mechanism Interrogation Plate v5.0 (MIPE) Libary (AID 1347411); further: nearly all actives have a fitted effect of over 65% in size; further: potency means the concentration at half of the fitted maximal effect
# Procedure, shortened: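 Cells were genome-edited human myoblasts carrying a HiBit tag on endogenous HLA-B. They were treated with IFN-beta (4.0 ng/ml) and titrated compounds (top 46 uM) for 24 hrs before lytic HiBiT detection.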
# [2] = target: Calcium and integrin-binding protein 1 (Homo sapiens) (UniProt Q99828); test: Primary qHTS for Identification of Calcium Integrin Binding Protein 1 (CIB1) Competitor (AID 1508620);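 further: GST tagged CIB1 binding a fluorescein labelled alphaIIb integrin peptide tracer; top concentration of the series differs between compounds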
# Chain of Calcium and integrin-binding protein 1 (Homo sapiens) (Q99828 whole entry, looked up): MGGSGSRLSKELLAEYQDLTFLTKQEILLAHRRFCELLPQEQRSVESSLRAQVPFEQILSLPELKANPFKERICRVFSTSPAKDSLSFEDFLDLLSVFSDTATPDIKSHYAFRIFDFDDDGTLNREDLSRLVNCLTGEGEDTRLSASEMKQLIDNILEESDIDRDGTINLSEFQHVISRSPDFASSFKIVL
# Procedure, shortened: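 CIB1-GST (1 uM final) and compound incubated 15 min at room temperature before adding FITC-alphaIIb peptide tracer (100 nM final). Competition for binding read by fluorescence polarization (ex 480, em 540) after another 15 min at room temperature.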
# [3] = target: Cytochrome P450 2D6 (Homo sapiens) (UniProt P10635); test: Cytochrome P450 family 2 subfamily D member 6 (CYP2D6) small molecule antagonists: luciferase biochemical (cell-free) qHTS assay (AID 1645840; active means well fitted curve in the direction sought with a large enough effect in the repeat runs; an effect the other way counts as inactive or inconclusive; further: nearly all actives have a fitted effect of over 55% in size; further: potency means the concentration at half of the fitted maximal effect)
# Chain of Cytochrome P450 2D6 (Homo sapiens) (P10635 whole entry, looked up): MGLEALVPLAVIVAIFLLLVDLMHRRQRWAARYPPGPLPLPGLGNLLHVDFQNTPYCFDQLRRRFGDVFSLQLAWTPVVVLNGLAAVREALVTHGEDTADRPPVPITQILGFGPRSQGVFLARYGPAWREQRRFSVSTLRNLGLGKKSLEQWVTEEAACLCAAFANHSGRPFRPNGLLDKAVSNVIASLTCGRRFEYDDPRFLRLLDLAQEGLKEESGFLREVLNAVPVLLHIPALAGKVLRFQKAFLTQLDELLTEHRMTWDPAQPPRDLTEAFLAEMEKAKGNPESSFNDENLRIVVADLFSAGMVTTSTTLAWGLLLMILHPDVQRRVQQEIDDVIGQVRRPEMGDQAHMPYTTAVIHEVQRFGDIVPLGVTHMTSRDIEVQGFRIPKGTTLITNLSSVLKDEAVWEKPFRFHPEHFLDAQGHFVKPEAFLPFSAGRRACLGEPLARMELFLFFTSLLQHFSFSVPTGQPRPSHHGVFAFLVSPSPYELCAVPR
# Procedure, shortened: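 P450-Glo luminescent screen: recombinant CYP2D6 enzyme–proluciferin substrate mix preincubated with compound 10 min at room temperature, then NADPH regeneration added for 1 h at room temperature. Detection reagent added for 20 min; luciferin light read as relative luminescence units.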
# [4] = target: Calcium and integrin-binding protein 1 (Homo sapiens) (UniProt Q99828); test: Confirmatory qHTS for Identification of Calcium Integrin Binding Protein 1 (CIB1) Competitor (AID 1508617); further: potency means the concentration at half of the fitted maximal effect; nearly all actives have a fitted effect of over 65% in size
# Procedure, shortened: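 Compounds at up to 114 uM final met 1 uM GST-tagged CIB1 for 15 min at room temperature (HEPES pH 7.4, 5 mM CaCl2). FITC-labelled alphaIIb peptide, 100 nM, added; polarization read after 15 min more.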
structure (smiles),measurement,setting,value
Cc1cc(Nc2ncc(Cl)c(Nc3ccccc3S(=O)(=O)C(C)C)n2)c(OC(C)C)cc1C1CCNCC1,Potency,[1],20.8 µM (active)
same,Potency,[2],inactive
same,Potency,[3],16.9 µM (active)
C=C1CC[C@@H]2[C@](C)(CC[C@H](O)[C@@]2(C)CCC=C(C)C)[C@@H]1Cc1c[nH]c2ccccc12,Potency,[2],inactive
CCCCN(CCCC)C(=O)CN1C[C@H](c2ccc3c(c2)OCO3)[C@@H](C(=O)O)[C@@H]1c1ccc(OC)cc1,Potency,[1],inactive
same,Potency,[2],inactive
same,Potency,[3],19 µM (active)
CCCC1=CC2=C(CO1)C(=O)C(C)(OC(=O)c1c(C)cc(OC)cc1O)C(O)C2 (configuration not stated),Potency,[2],inactive
C[C@@H]1C[C@H](O)/C=C/[C@H](O)[C@@H](O)CC(=O)O1,Potency,[2],inactive
CC(=O)c1c(O)cc2cccc3c2c1CC(C)(O)O3 (configuration not stated),Potency,[4],39.8 µM (active)
C=C1CC23CC1(O)CCC2C1=CC2OC(=O)C(C)(C2O)C1C3C(=O)O (configuration not stated),Potency,[2],inactive
COC(=O)C1=CO[C@@H](O[C@@H]2O[C@H](CO)[C@@H](O)[C@H](O)[C@H]2O)[C@@H]2[C@@H](C(=O)OC)[C@@H](O)C(O)[C@H]12 (some centres not stated),Potency,[2],inactive
Cc1c(N2C(=O)c3ccc(C(=O)O)cc3C2=O)c(=O)n(-c2ccccc2)n1C,Potency,[2],inactive
CC(=O)O[C@H]1CC[C@@]2(CI)C(=CC[C@@H]3[C@@H]2CC[C@]2(C)[C@@H]([C@H](C)CCCC(C)C)CC[C@@H]32)C1,Potency,[2],inactive
C=C1CCC2C(C)(C)CC(=O)CC2(C)C1CCC(C)CCOC(C)=O (configuration not stated),Potency,[2],inactive
C=C1CC[C@@H]2[C@](C)(CO)[C@H](O)CC[C@@]2(C)[C@@H]1C/C=C1/C(=O)OC[C@H]1O,Potency,[1],11.7 µM (active)
same,Potency,[3],inactive
